From PubChem
SW480 rerep = A quantitative high throughput screen for small molecules that induce DNA re-replication in SW480 colon adenocarcinoma cells; SW480 DNA re-replication, Hoechst DNA content imaging, 48 h; Potency, µM (titrated, usually from 46.1 µM), actives largely listed as activators; hit rate 1.8% among 340,000; note: nearly all actives have a fitted effect of over 55% in size
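Treated cells incubate 48 hr (37 C, 5% CO2), are stained 40 min with Hoechst, and nuclear fluorescence is enumerated; a rise in nuclei with high DNA signal marks re-replication.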
MCF10A rerep = A quantitative high throughput screen for small molecules that induce DNA re-replication in MCF 10a normal breast cells | AID 624296, 2012 | MCF 10A DNA re-replication, Hoechst nuclear intensity, 48 h | hit rate 2.9% among 350,000 | Potency, µM (highest dose often 46.1 µM), most hits filed as activators; note: nearly all actives have a fitted effect of over 50% in size
TSG101-PTAP inh = qHTS Assay for Iinhibitors of HIV-1 Budding by Blocking the Interaction of PTAP/TSG101; Fluorescence polarization, FITC-PTAP peptide / Tsg101 binding; Potency, µM (titrated, usually from 115 µM), actives largely listed as inhibitors; 340,000 tested, under 10 active; AID 493005, 2010; active = well fitted inhibition curve with a large enough effect in the main read-out, with a control signal flat, not every such curve was filed as active; inconclusive = small, poorly fitted or top-dose-only effect, or effect the other way, or a change in a side signal; inactive = no such curve, though single readings can be large or run the other way
Target sequence (Q99816 whole entry, looked up): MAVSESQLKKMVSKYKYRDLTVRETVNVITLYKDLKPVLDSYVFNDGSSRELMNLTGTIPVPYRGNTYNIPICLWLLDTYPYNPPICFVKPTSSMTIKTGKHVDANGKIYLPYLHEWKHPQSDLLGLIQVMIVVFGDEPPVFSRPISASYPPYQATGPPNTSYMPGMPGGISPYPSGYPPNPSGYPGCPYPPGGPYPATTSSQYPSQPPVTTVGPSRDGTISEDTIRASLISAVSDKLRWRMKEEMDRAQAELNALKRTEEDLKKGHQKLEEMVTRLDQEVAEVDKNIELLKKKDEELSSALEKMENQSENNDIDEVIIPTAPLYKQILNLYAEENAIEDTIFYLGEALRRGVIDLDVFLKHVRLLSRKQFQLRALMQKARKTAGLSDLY
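Fluorescence anisotropy tracks displacement of a FITC-tagged PTAP peptide (50 nM) from the Tsg101 binding domain (10 uM), following a 20 min room-temperature incubation at pH 7.5.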
RGS4 inhibitor = Inhibitors of Regulator of G Protein Signaling (RGS) 4: qHTS; Regulator of G-protein signaling 4 (Homo sapiens), P49798; Potency, µM (highest dose often 114 µM), hits mostly inhibitors; hit rate 0.039% among 390,000; Transcreener GDP fluorescence polarization, RGS4-accelerated GTP hydrolysis; AID 504845, 2011; note: nearly all actives have a fitted effect of over 75% in size
Target sequence (P49798 whole entry, looked up): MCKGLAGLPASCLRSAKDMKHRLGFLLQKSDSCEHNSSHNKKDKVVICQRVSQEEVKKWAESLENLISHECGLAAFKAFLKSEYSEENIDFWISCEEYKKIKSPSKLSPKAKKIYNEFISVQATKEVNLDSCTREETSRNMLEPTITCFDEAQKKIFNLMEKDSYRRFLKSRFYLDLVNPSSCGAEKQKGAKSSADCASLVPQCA
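MLSMR compounds (23 nl, pin-transferred) preincubated 10 min at room temperature with a 500nM (2x) first reagent, then RGS4 at 900nM (2x) plus Transcreener GDP mix added; fluorescence polarization (620/688 nm) read before and after 90 min at 30 °C.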
KB-V1 MDR tox = qHTS assay for MDR1-selective chemotherapeutics: Primary screen using the drug-selected MDR subline cells KB-V1; KB-V1 MDR cells viability, CellTiter-Glo, 72 h; AID 1347076, 2019; hit rate 3.4% among 400,000; Potency, µM (doses to about 46.1 µM), usual class: cytotoxic; note: nearly all actives have a fitted effect of over 60% in size
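Following 72 h at 37 degrees C with compound, KB-V1 cell viability was read by CellTiter-Glo luminescence, medium being phenol-red-free DMEM plus 10% FBS; concentration-response parameters came from normalized, curve-fitted qHTS data.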
KB-3-1 cytotox = qHTS assay for MDR1-selective chemotherapeutics: Primary screen using the parental adenocarcinoma cell KB-3-1; KB-3-1 viability, CellTiter-Glo ATP luminescence, 72 h; Potency, µM (series often up to 46.1 µM), actives largely listed as cytotoxic; hit rate 1.4% among 400,000; AID 1347075, 2019; note: nearly all actives have a fitted effect of over 60% in size
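Cytotoxicity measured as CellTiter-Glo luminescence after 72 h at 37 C. Compound titrations were pinned onto drug-naive KB-3-1 parental adenocarcinoma cells grown in DMEM with 10% FBS, and normalized data fitted to concentration-response curves.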
Numbers stand for hits; i = inactive; ? = inconclusive; nt = no result given; ! = not confirmed by another sample; [ ] = dose if it differs, or a comment. Sampled rows, rich in hits. Any-hit rate of the full collection: about 6.6%. Unless noted, calls come from the whole dose curve; as a rule, active = well fitted curve in the direction sought with a large enough effect; inconclusive = small, poorly fitted or top-dose-only effect, or another doubt; inactive = no such curve, though single readings can be large; an effect the other way counts as inactive or inconclusive.

SMILES	SW480 rerep	MCF10A rerep	TSG101-PTAP inh	RGS4 inhibitor	KB-V1 MDR tox	KB-3-1 cytotox
COc1ccc(N2CCN(Cc3nc(N)nc(Nc4ccc(C)c(Cl)c4)n3)CC2)cc1	?	?	i	i	5.2µM	i
CCOC(=O)N1CCN(c2cc3nccnc3cc2F)CC1	i	i	nt	i	20.6µM	i
CCC1=[N+](CC(=O)c2ccc(Br)cc2)CCn2c(C)ccc21	i	?	i	i	?	?
Cc1ccc(Nc2nc(=O)c3cccnc3s2)cc1	9.2µM	16µM	i	i	i	i
CC(=O)c1ccc(S(=O)(=O)NCC(=O)N2CCN(C/C=C/c3ccccc3)CC2)cc1	i	i	i	i	18µM	i
COc1ccc(C2CC(=O)N(Cc3cccc(F)c3)c3ccccc3S2)cc1 (stereo unspecified)	nt	nt	nt	i	?	?
N=c1oc2cc(O)ccc2cc1C(=O)Nc1nc2ccccc2s1	2.9µM	8.2µM	i	i	i	i
COc1ccccc1NC(=O)c1ccc([N+](=O)[O-])o1	7.3µM	?	i	i	i	?
Cc1cccc(-n2ncc3c(N4CCCc5ccccc54)ncnc32)c1	20.6µM	11.6µM	i	i	8.2µM	?
CCCn1c(NC(=O)c2ccc([N+](=O)[O-])o2)nc2ccccc21	21µM	?	i	i	?	i
CC(C)(C)c1ccc(C(=O)N2CCC(c3nc4ccccc4o3)CC2)cc1	nt	nt	nt	i	nt	nt
CCn1c(C(=O)Nc2ccc(C)cc2C)cc2sc(Cl)cc21	nt	nt	nt	i	i	i
CCOc1ccc(-c2nc(SC(C(C)=O)C(=O)N(C)C)c3c(=O)n(C)c(=O)n(C)c3n2)cc1 (stereo unspecified)	nt	nt	nt	i	?	i
CC(=O)C1=C(c2ccccc2)N(C(C)=O)n2c(nnc2C2CCCCC2)S1	nt	nt	nt	i	nt	nt
CCOCCCn1c(SCC(=O)Nc2cc(C)ccc2C)nc2c(oc3ccccc32)c1=O	nt	nt	nt	i	i	i
Cc1ccc(NC(=S)NNC(=O)c2ccccc2OC(F)F)cc1	16.4µM	i	i	i	?	i
Cc1ccc(-n2nc(C)c3c(C(=O)OCC(=O)N(C)C4CCS(=O)(=O)C4)cc(-c4ccccc4)nc32)cc1 (stereo unspecified)	i	20.6µM!	i	i	i	i
CCCOP(=O)(c1ccc(N(C)C)cc1)C(Nc1ccccc1)c1ccc(C)cc1 (stereo unspecified)	i	?	i	i	21µM	i
Cc1cccc(C)c1NC(=O)/C(C#N)=C/c1ccsc1	1.46µM	?	i	i	i	i
O=C(NCC(c1ccccc1)c1ccccc1)c1nn(-c2ccccc2F)nc1CO	nt	nt	nt	i	nt	nt
OCCN=C1CCCc2c1[nH]c1ccc(Cl)cc21	i	i	i	i	0.73µM	2.1µM
Cc1ccc(OCCC(=O)OCC(=O)Nc2ccc(Cl)cn2)cc1	i	i	i	i	i	i
COc1ccc(C(CNC(=O)CCNS(=O)(=O)c2ccc(Br)cc2)N2CCCC2)cc1 (stereo unspecified)	i	i	i	i	?	i
COc1ccc(-c2cc(C(=O)NNC(=S)NC(=O)c3c(-c4ccccc4)noc3C)[nH]n2)cc1	?	i	i	i	?	?
CC(CNC(=O)C1CCN(C(=O)N2CCOc3ccc(Cl)cc32)CC1)c1ccccc1 (stereo unspecified)	nt	nt	nt	i	i	i
SMILES	SW480 rerep	MCF10A rerep	TSG101-PTAP inh	RGS4 inhibitor	KB-V1 MDR tox	KB-3-1 cytotox
COc1ccccc1-c1nnc2sc(-c3cnccn3)nn12	?	18.4µM	i	i	i	i
O=C(Nc1nccs1)c1ccc(COc2ccc(F)cc2)o1	i	2.9µM	i	i	i	i
O=C(Nc1ccccc1C(=O)NCc1ccccc1)c1ccccc1Br	i	i	i	i	?	i
CCOc1ccccc1NC(=O)c1nc(SC(C)C)ncc1Cl	nt	nt	nt	i	i	i
S=C(NCCc1ccccc1)Nc1cccc2cnccc12	i	i	i	i	8.2µM	4.1µM
Cc1ccc(CNC(=O)CN2C(=O)C3(SCC(=O)N3c3cc(C)cc(C)c3)c3ccccc32)cc1 (stereo unspecified)	nt	nt	nt	i	nt	nt
O=C1Nc2ccc(I)cc2/C1=C/c1cc(Br)c(O)c(Br)c1	nt	nt	nt	9.47µM	nt	nt
O=c1[nH]c(CSc2nc(-c3ccc(F)cc3)cs2)nc2ccccc12	i	i	i	i	5.8µM	i
COc1ccc(-c2cc(C(=O)N3CCCCCC3)c3ccccc3n2)cc1OC	nt	nt	nt	nt	i	i
CCn1cc2c(n1)-c1c(oc(C(=O)Nc3cccc(C)c3C)c1C)CC2	nt	nt	nt	i	nt	nt
CC(C)CCCCCCNC(=S)Nc1ccc(S(=O)(=O)N2CCOCC2)cc1	?	13µM	?	i	8.2µM	?
C=C(C)C1CC=C(C)/C(=N/NC(=O)COc2ccc(C)cc2)C1 (stereo unspecified)	i	i	i	i	i	i
O=C(c1cccc(C(=O)N2CCN(c3ncccn3)CC2)c1)N1CCN(c2ncccn2)CC1	i	i	i	i	i	i
Cc1ccc(N(C)C(=O)Cn2cc(S(=O)(=O)N3CCCC3)c(S(=O)(=O)N3CCCC3)c2)cc1	nt	nt	nt	i	i	i
CN(C)CCCNc1cc(N2CCN(C3CCCCC3)CC2)c2noc3c2c1C(=O)c1ccccc1-3	nt	nt	nt	i	?	i
COc1ccc(/C=N/NC(=O)c2[nH]c3ccc(Br)cc3c2-c2ccccc2)c(C(=O)O)c1OC	i	i	i	i	i	i
Cc1ccc2c(/C=C/c3ccc(N(C)C)cc3)ccnc2c1	nt	nt	nt	nt	?	i
